Screening results deposited in PubChem by Sanford-Burnham Center for Chemical Genomics.
Rows were chosen to be rich in hits. Some 28% of all compounds tested hit in one or more screens of this group.
CYP2C9 inh: human CYP2C9 inhibition; P11712; CYP2C9 Supersomes, luciferin-H conversion, luminescence; inhibition, % at 5 µM; 96,000 tested, 20% active; AID 777;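 active means blocking of liver enzyme CYP2C9 beyond about 50% at 5 µM, limit read from the data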
CD11b adhes inh: blocks human CD11b/CD18 adhesion to fibrinogen. P05107+P11215. K562 CD11b/CD18 adhesion to fibrinogen, ATPlite luminescence; Mn2+ added to activate the integrin. inhibition, % at 10 µM. 93,000 tested, 0.54% active;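 active means primary inhibition of 50% or more at 10 µM, then 40% or more on retest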
Target sequence (P05107 whole entry, looked up, other chains not shown): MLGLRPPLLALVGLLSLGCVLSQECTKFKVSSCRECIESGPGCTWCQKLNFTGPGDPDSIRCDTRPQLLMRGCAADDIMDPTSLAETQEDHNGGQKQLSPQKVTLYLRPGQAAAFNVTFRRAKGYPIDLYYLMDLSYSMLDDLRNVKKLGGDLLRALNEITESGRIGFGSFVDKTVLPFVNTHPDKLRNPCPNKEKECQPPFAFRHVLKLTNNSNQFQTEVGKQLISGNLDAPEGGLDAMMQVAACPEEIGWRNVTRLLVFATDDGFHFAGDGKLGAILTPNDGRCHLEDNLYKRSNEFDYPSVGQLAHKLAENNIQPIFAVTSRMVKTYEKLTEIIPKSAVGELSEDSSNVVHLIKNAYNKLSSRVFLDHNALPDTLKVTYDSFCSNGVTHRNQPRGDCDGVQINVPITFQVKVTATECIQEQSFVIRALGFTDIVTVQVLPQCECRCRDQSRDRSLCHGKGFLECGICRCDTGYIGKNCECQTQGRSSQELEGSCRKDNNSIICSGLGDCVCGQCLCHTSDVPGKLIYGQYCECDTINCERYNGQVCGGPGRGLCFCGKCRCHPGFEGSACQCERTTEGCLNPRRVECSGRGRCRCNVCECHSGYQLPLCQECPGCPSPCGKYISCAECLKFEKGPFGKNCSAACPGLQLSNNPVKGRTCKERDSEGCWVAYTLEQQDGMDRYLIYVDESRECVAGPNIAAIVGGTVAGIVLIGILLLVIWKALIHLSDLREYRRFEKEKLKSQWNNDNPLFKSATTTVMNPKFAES
CYP2C19 inh: human CYP2C19 inhibition; CYP2C19 Supersomes, luciferin-H EGE luminescence, 30 min; inhibition, % at 5 µM; P33261; 96,000 tested, 21% active;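 active means CYP2C19 inhibition above a set limit at 5 µM in the primary screen, cut at about 50% in these data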
Mac1 fbg enh: CD11b/CD18-fibrinogen binding enhancement; P05107+P11215; K562 CD11b/CD18 adhesion to fibrinogen, ATPlite luminescence; activation, % at 10 µM; 93,000 tested, 0.07% active; AID 1499;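 active means 10 µM primary screen giving 50% or more activity, confirmed by 40% or more on retest at that dose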
CYP2C19 act: activators of human cytochrome P450 2C19 | activation factor at 5 µM | P33261 | recombinant CYP2C19, luciferin-H EGE luminescence; stronger effect = higher value; 0 = fully inhibited enzyme, 1 = untreated enzyme | 96,000 tested, under 10 active | AID 1025;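 active means activation factor of at least 2 at 5 µM in the primary screen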
CYP2C9 act: activators of human CYP2C9; 96,000 tested, 1.4% active; AID 1024; activation factor at 5 µM; P11712; recombinant CYP2C9, luciferin-H conversion, luminescence; stronger effect = higher value; factor 1 = untreated enzyme, 0 = blocked;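 active means activation factor of 2 or more for CYP2C9 at a 5 µM dose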
Hits are given with their value; - = inactive; . = not tested or not shown.

SMILES | CYP2C9 inh | CD11b adhes inh | CYP2C19 inh | Mac1 fbg enh | CYP2C19 act | CYP2C9 act
CCN(CC)S(=O)(=O)c1ccc2nnn(OCC(=O)Nc3cccc(C#N)c3)c2c1 | 97.4 | - | 94.0 | - | - | -
CCn1c(SCC(=O)Nc2cccc(C(C)=O)c2)nnc1C(C)C | - | - | - | - | - | -
COc1ccc(Cl)cc1NS(=O)(=O)c1ccc(S(=O)(=O)N2CCCC2)cc1 | - | - | - | - | - | -
O=C(c1ccccc1F)N1CCN(c2ccccc2F)CC1 | - | - | 68 | - | - | -
CCOC(=O)C1=C(C)Nc2nc(SCc3cccnc3)nn2C1c1ccc(OC)cc1 (stereo unspecified) | 66 | - | - | - | - | -
CC1CCN(c2ncnc3c2cnn3Cc2ccc(Cl)cc2)CC1 | 76 | - | - | - | - | -
CSc1ccc(N2C(=O)NC3(CCCCC3)C2=O)cc1 | - | - | 70 | - | - | -
COc1cc(NC(=O)Cn2ncc3c2-c2ccccc2OC3)cc(OC)c1OC | - | - | 55 | - | - | -
CCOC(=O)CC(/C(C)=N\O)c1ccccc1 (stereo unspecified) | - | - | 51 | - | - | -
COc1ccc(Cl)cc1Nc1nc(NCCO)nc(N2CCCC2)n1 | 58.8 | - | 56.7 | - | - | -
c1ccc(-c2nc3ccccc3s2)nc1 | - | - | - | - | - | -
O=C1c2ccccc2C(O)(c2ncc[nH]2)N1C1CCCCC1 (stereo unspecified) | - | - | - | - | - | -
O=C(NCc1csc(-c2ccccc2)n1)c1ccco1 | - | - | 83.8 | - | - | -
COc1cccc(OCC(=O)Nc2ccc(OC)c(OC)c2)c1 | - | - | 51 | - | - | -
O=C(Nc1cccc(-c2cn3ccccc3n2)c1)c1cc2ccccc2oc1=O | - | - | - | - | - | -
CCC(C)NC(=O)C1CCN(S(=O)(=O)c2ccc(OC)cc2)CC1 (stereo unspecified) | - | - | - | - | - | -
CCOC(=O)c1sc2nc[nH]c(=O)c2c1C | - | - | - | - | - | -
CCOc1ccc(C(C)=O)cc1CN1C(=O)NC2(CCCCC2C)C1=O (stereo unspecified) | - | - | - | - | - | -
CCOc1ccc2ccccc2c1CNCCN1CCOCC1 | - | - | - | - | - | -
COc1ccc(C2C3=C(CC(C)(C)CC3=O)Oc3ncn(Cc4ccco4)c(=N)c32)cc1 (stereo unspecified) | - | - | - | - | - | -
CO/N=C/c1ccc(Sc2ccc(C)cc2)c([N+](=O)[O-])c1 | - | - | - | - | - | -
Cc1noc(C)c1C(=O)N1CCC(Cc2ccccc2)CC1 | 73.4 | - | 98.8 | - | - | -
COc1ccc(/C=N/Nc2nc(N3CCCC3)nc(N3CCCC3)n2)cc1O | - | . | - | . | - | -
O=C(N/N=C/c1cccnc1)C(O)(c1ccccc1)c1ccccc1 | - | - | - | - | - | -
COc1ccc(/C=C(/C#N)C(=O)Nc2cccc(C)c2C)cc1C(=O)O | - | - | 58 | - | - | -
SMILES | CYP2C9 inh | CD11b adhes inh | CYP2C19 inh | Mac1 fbg enh | CYP2C19 act | CYP2C9 act
COc1ccc(-n2c(SCC(=O)NCc3ccco3)nc3c([nH]c4ccccc43)c2=O)cc1 | - | - | - | - | - | -
c1ccc2c(c1)OCC(c1nnc3sc(-c4ccc5c(c4)OCO5)nn13)O2 (stereo unspecified) | 84 | - | 65 | - | - | -
COC(=O)NCCOc1cc(C)ccc1C | - | - | - | - | - | -
O=C(Nc1ccc(Cl)cc1)C1=Cc2ccccc2OC1 | - | - | - | - | - | -
COc1ccc(N(C)S(=O)(=O)c2c(C)[nH]c(=O)[nH]c2=O)c(OC)c1 | - | - | - | - | - | -
Cc1cccc(NC(=O)C(NS(=O)(=O)c2ccc3c(c2)CCC(=O)N3)c2ccccc2)n1 (stereo unspecified) | - | - | - | - | - | -
CCOC(=O)N1CCC(NC(=O)CCC(=O)N2CC(C)Oc3ccc(Cl)cc32)CC1 (stereo unspecified) | - | . | - | . | - | -
O=C(Cc1ccc(Br)cc1)N1CCN(c2ccccc2O)CC1 | 81 | - | 96 | - | - | -
O=C(NCc1ccco1)C1CCC(CNS(=O)(=O)c2cccc3cccnc23)CC1 (stereo unspecified) | - | - | - | - | - | -
CCOC(=O)c1cccc(NC(=O)CSc2nnc(C)n2Cc2ccccc2)c1 | 91 | - | 87 | - | - | -
COc1[nH]c(/N=C/c2ccccc2)c(C#N)c1C#N | 75 | - | - | - | - | -
CN(C)C(CNC(=O)CN1C(=O)NC2(CCc3ccccc32)C1=O)c1ccco1 (stereo unspecified) | - | - | - | - | - | -
CCCCN1c2cc(C)c(O)cc2C(C(=O)OCC)C1C (stereo unspecified) | - | - | 59 | - | - | -
O=S(=O)(NCc1ccncc1)c1ccccc1 | - | - | 91.3 | - | - | -
CC(=O)C1=C(C)NC(=O)NC1c1ccc(OC2CCCC2)cc1 (stereo unspecified) | - | - | - | - | - | -
CC1CN(C(=O)CSc2nc(-c3ccccc3)cs2)CC(C)O1 (stereo unspecified) | - | - | 93.2 | - | - | -
COc1ccccc1N1CCN(C2CCN(C(=O)c3cc(OC)c(OC)c(OC)c3)CC2)CC1 | - | - | - | - | - | -
c1ccc(Cc2nnc(N3CCOCC3)c3ccccc23)cc1 | - | - | - | - | - | -
O=C(OCn1nnc2ccccc2c1=O)c1ccc2ncsc2c1 | 57 | - | 53 | - | - | -
Cc1ccccc1-c1noc(-c2ccccc2C(=O)N2CCCC2)n1 | 84 | - | 63 | - | - | -
CC1Cc2ccccc2N1C(=O)Cc1cccs1 (stereo unspecified) | - | - | - | - | - | -
Cc1ccc(NC(=O)CCn2nc(C)cc2C)c(C)c1 | - | - | 53 | - | - | -
CS(=O)(=O)NCCSc1nnnn1-c1ccccc1 | - | - | 52 | - | - | -
COc1ccc(OC)c(NC(=O)CNC(=O)c2cccs2)c1 | - | - | 53.6 | - | - | -
COC(=O)COc1ccc(S(=O)(=O)Nc2ccc(NC(C)=O)cc2)cc1C | - | - | 76 | - | - | -
SMILES | CYP2C9 inh | CD11b adhes inh | CYP2C19 inh | Mac1 fbg enh | CYP2C19 act | CYP2C9 act
CC(=O)Nc1ccc(C2NC(=O)c3ccccc3O2)cc1 (stereo unspecified) | - | - | - | - | - | -
CCn1nnc(-c2ccccc2NC(=O)C(F)(F)F)n1 | - | - | 70 | - | - | -
Cc1ccc(-c2nn(-c3ccccc3)cc2C(=O)Nc2ccc(C)c(S(=O)(=O)N3CCOCC3)c2)cc1 | . | - | . | - | . | .
O=C(NCc1cccnc1)/C(=C\c1ccc(-c2ccc(Cl)c(Cl)c2)o1)S(=O)(=O)c1ccccc1 | . | - | . | - | . | .
CN1CCN(C(=O)CN(Cc2ccc(Cl)cc2)S(C)(=O)=O)CC1 | - | . | 69.3 | . | - | -
CS(=O)(=O)N(Cc1ccccc1)c1ccccc1C(=O)Nc1ccccc1C(=O)NCc1ccco1 | 83.6 | - | 89.3 | - | - | -
CC(=O)[C@@H]1[C@@H]2C(=O)N(C3CCCCC3)C(=O)[C@@H]2C2c3ccccc3C=CN21 (stereo partly specified) | - | - | - | - | - | -
